This is an account of results in PubChem BioAssay (EPA / NIEHS).

Calls of active or inactive are those of the source. Rule for the calls: active = hit-call score of the fitted dose curve at least 0.9, where 1 is the maximum; inactive = score below 0.9.

This test is described as follows: APR_HepG2_CellLoss_24hr: Apredica 24-hour HepG2 Assay for Cell Loss (AID 2282908).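 For AC50: fit in both directions so a hit may be cell loss or gain.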 The settings on record: high-content imaging. The protocol:
APR_HepG2_24hr is a cell-based, multiplexed-readout assay that uses HepG2, a human liver cell line, with measurements taken at 24 hours after chemical dosing in a 384-well plate.APR_HepG2_CellLoss_24hr is one of 10 assay component(s) measured or calculated from the APR_HepG2_24hr assay. It is designed to make measurements of cell number, a form of viability reporter, as detected with fluorescence intensity signals by HCS Fluorescent Imaging technology.Data from the assay component APR_HepG2_CellLoss_24hr was analyzed into 1 assay endpoint. This assay endpoint, APR_HepG2_CellLoss_24hr, was analyzed with bidirectional fitting relative to DMSO as the negative control and baseline of activity. Using a type of viability reporter, measures of all nuclear dna for gain or loss-of-signal activity can be used to understand the viability at the cellular-level. Furthermore, this assay endpoint can be referred to as a secondary readout, because this assay has produced multiple assay endpoints where this one serves a viability function. To generalize the intended target to other relatable targets, this assay endpoint is annotated to the cell cycle intended target family, where the subfamily is proliferation.
Cells were treated with dimethyl sulfoxide (DMSO) as a solvent control at a final concentration of 0.5% v/v or with compounds in DMSO with a resulting final DMSO concentration of 0.5% v/v. Compound treatment was done at concentrations of 0.39, 0.78, 1.56, 3.12, 6.24, 12.5, 25, 50, 100, and 200 uM in duplicate on each plate. Cells were treated with compounds for 1, 24, or 72 hr. Carbonyl […] m-chloro-phenylhydrazone (CCCP) and taxol were used as positive controls for mitochondrial function and cytoskeletal stability, respectively; DMSO served as the negative control for this experiment. Cells were fixed by the direct addition of 50 uL formaldehyde in Hank's Balanced Salt Solution (HBSS) to a final concentration of 3.7%. After incubation in the fixation medium for 30 min at room temperature (293-298 K), cells were rinsed twice with HBSS and treated with cell permeabilization buffer (16 uL of 0.5% Triton X-100) for 10 min at room temperature (293-298 K) before labeling. For mitochondrial membrane potential and mitochondrial measurements, pre-fixed cells were incubated with 50 uL of MitoTracker Red CMXRos (Invitrogen) at a concentration of 250 nM for 30 min before fixation. In the remaining cases, post-fixed cells were labeled by incubation with a multiplexed mixture of primary antibodies in HBSS for 60 min at room temperature (293-298 K) to detect immunoreactivity of c-Jun (1:500), phospho-histone H3 (1:100), phospho-histone H2A.x (1:200), p53 (1:400), alpha-tubulin (1:200) and Hoechst 33342 (2 ug/mL). Cells were labeled for multiplexed imaging on two separate plates: a) Hoechst 33342, MitoTracker Red, phospho-histone H3, and alpha-tubulin, and b) Hoechst 33342, phospho-histone H2A.x, and c-Jun. A final rinse with HBSS (50 uL) was performed before analysis. The primary and secondary antibodies for the proteins were phospho-histone H3 (rabbit anti-phospho-histone H3 and FITC-donkey anti-rabbit IgG), phospho-histone H2A.x (mouse anti-phospho-histone H2A.x and FITC-donkey anti-mouse IgG), c-Jun (rabbit anti-phospho-c-Jun and Cy3-donkey anti-rabbit IgG), p53 (sheep anti-p53 and Cy5-donkey anti-sheep IgG), alpha-tubulin (mouse anti-alpha-tubulin and Cy5-donkey anti-mouse IgG). These antibodies are available as the CellCiphr HepG2 assay kit (Millipore).Digital images of each well were captured using a Cellomics ArrayScan VTI (Thermo Scientific Cellomics) (0.8 NA objective, 0.63x optical coupler, and XF-93 filter set) at 20x magnification. The images were acquired using the autofocus feature of the ArrayScan instrument, which entails the following steps. First, the camera focuses on channel 1 (Hoechst 33342), where nuclei are identified. Second, a Z offset of 1 um is used for capturing mitochondria (MitoTracker Red). […]
As to `O=C(O)C(F)(F)C(F)(F)C(F)(F)C(F)(F)C(F)(F)F`, the call was inactive.
Same read-out and setting: then `O=C(NC(=O)c1cc(F)c(F)cc1Cl)Nc1cc(F)ccc1N1CCC(C(=O)O)CC1`, with “inactive”; and `O=C(NC(=O)c1c(F)cccc1F)Nc1cc(Cl)c(OC(F)(F)C(F)F)c(Cl)c1`, with “inactive”.
Turning to `O=S(=O)(O)C(F)(F)C(F)(F)C(F)(F)C(F)(F)C(F)(F)C(F)(F)F`, the outcome was inactive.
Take `Cc1ccccc1[N+](=O)[O-]`: the call was inactive.
On to `O=C(N[C@H]1CN2CCC1CC2)c1cc2ccoc2cn1`, for which the compound was classed as inactive.
The same measure, in the same setting: then `C1CC2OC2CC1C1CO1` (stereo not given), with “inactive”.
The term AC50 denotes the concentration at which the activity in the assay is half-maximal. Take `CCCCCCCCCC[N+](C)(C)CCCCCCCCCC`: the AC50 was 4.36 µM (active).
For `C[C@]12CCC(=O)C=C1CC[C@@H]1[C@@H]2CC[C@]2(C)C(=O)CC[C@@H]12`, the compound was classed as inactive.
Take `CC1=C2C[C@H]3[C@@H](CC=C4C[C@@H](O)CC[C@@]43C)[C@@H]2CC[C@]12O[C@@H]1C[C@H](C)CN[C@H]1[C@H]2C`: the AC50 was 20.2 µM (active).
Regarding `ClC(Cl)=C(c1ccc(Cl)cc1)c1ccc(Cl)cc1`, the concentration at half-maximal activity (AC50) was 55.3 µM (active).
For `COc1ccc(O)c(C(C)(C)C)c1`, the call was inactive.
On to `CCCCCCCCOC(=O)c1ccccc1C(=O)OCCCCCCCC`, for which the result was inactive.
Still for that read-out and setting: under `CCCN(CCC)N=O` stands “inactive”; under `Clc1ccc(Cl)cc1`, “inactive”.
Consider `ClC1=C(Cl)[C@]2(Cl)[C@@H]3[C@@H]4C[C@@H]([C@H]5O[C@@H]45)[C@@H]3[C@@]1(Cl)C2(Cl)Cl`, for which the AC50 is 31.6 µM (active).
With `CCOCCOC(C)=O`, the compound was called inactive.
On the same count and under the same terms, then `O=NN(c1ccccc1)c1ccccc1`, with “inactive”.
Regarding `Clc1ccc(C(Cl)(Cl)Cl)cc1`, the compound was classed as inactive.
Consider `O=S(=O)(O)C(F)(F)C(F)(F)C(F)(F)C(F)(F)F`, for which the compound was classed as inactive.
On the same count and under the same terms, then `N#Cc1ccc(N(CC(N)=O)CC(F)(F)F)cc1C(F)(F)F`, with “inactive”; and `Nc1ccc(-c2ccc(N)cc2)cc1`, with “inactive”.
Consider `CC(C)(c1ccccc1)c1ccc(O)cc1`, for which the AC50 is 84.6 µM (active).
As to `CC#Cc1cc(C)nc(Nc2ccccc2)n1`, the result was inactive.
Take `Cc1ccc(O)c(C)c1`: the compound was called inactive.
Regarding `Oc1ccc(Cl)cc1Cl`, the compound was classed as inactive.
Same read-out and setting: under `C=CC(N)=O` stands “inactive”; under `C[C@]12CCC(=O)C=C1CC[C@@H]1[C@@H]2CC[C@@]2(C)[C@H]1CC[C@]2(C)O`, “inactive”.
The same measure, in the same setting: under `CN(C)CCO` stands “inactive”.
Turning to `O=C(O)C(F)(F)C(F)(F)C(F)(F)C(F)(F)C(F)(F)C(F)(F)C(F)(F)C(F)(F)F`, the AC50 was 104 µM (active).
For the compound `CC(C)(O)C(=O)Nc1ccc([N+](=O)[O-])c(C(F)(F)F)c1`, the result was inactive.
For the compound `O=C(O)C(F)(F)C(F)(F)C(F)(F)C(F)(F)C(F)(F)C(F)(F)C(F)(F)C(F)(F)C(F)(F)F`, the AC50 was 108 µM (active).
On the same count and under the same terms, then `ClC1=C(Cl)[C@]2(Cl)[C@@H]3[C@@H](Cl)[C@H]4O[C@H]4[C@@H]3C1(Cl)C2(Cl)Cl`, with 81.7 µM (active).
For the compound `Cc1cccc(C)c1N`, the result was inactive.
Take `CC(C)C(=O)OCC(C)(C)C(OC(=O)C(C)C)C(C)C` (stereo not given): the outcome was inactive.
Same read-out and setting: then `COS(=O)(=O)OC`, with “inactive”; and `Cc1ccccc1O`, with “inactive”.
Take `Oc1ccc(C(c2ccc(O)cc2)(C(F)(F)F)C(F)(F)F)cc1`: the call was inactive.
For `Cc1cc(O)ccc1Cl`, the compound was called inactive.
Take `CCNc1nc(NC(C)C)nc(SC)n1`: the compound was called inactive.
